A short description of assay [1]: resazurin metabolic signal in HepG2 cells – cell-based, resazurin fluorescence, 24 h, PK04 Diversity Set, profiling panel (AID 1172). Also: test concentration not given here. To be noted: HepG2 viability, higher = more signal. (Resazurin is reduced to fluorescent resorufin, in cell work by metabolically active cells.)
Assay [2] can be described thus: budding yeast growth changes without added modifier – OD600, strain BY4716, 24 h, basal condition, primary screen (AID 1173). To be noted: S. cerevisiae BY4716 growth, OD600, 24 h; higher = more signal, called active from +8 up or from −8 down.
Assay [3] in a line: viability profiling in MM1S myeloma cells – cell-based, resazurin fluorescence, basal, 24 h, PK04 Diversity Set, profiling panel (AID 1174). Also: test concentration not given here. The conditions noted are these: higher = more signal, called active from +8 up or from −8 down.
In assay [4] the target is Dihydroorotate dehydrogenase (quinone), mitochondrial (Plasmodium falciparum (isolate 3D7)) (UniProt Q08210). Description: inhibition of P. falciparum DHODH – biochemical, C-terminal His tag, absorbance 600 nm, primary screen (AID 1175).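 Also: recombinant parasite enzyme with a five histidine tag at its C terminus; test concentration not given here.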 To be noted: PfDHODH enzyme, DCIP absorbance 600 nm; higher = more signal, called active from +8 up or from −8 down.
Dihydroorotate dehydrogenase (quinone), mitochondrial (Plasmodium falciparum (isolate 3D7)), sequence (Q08210 whole entry, looked up): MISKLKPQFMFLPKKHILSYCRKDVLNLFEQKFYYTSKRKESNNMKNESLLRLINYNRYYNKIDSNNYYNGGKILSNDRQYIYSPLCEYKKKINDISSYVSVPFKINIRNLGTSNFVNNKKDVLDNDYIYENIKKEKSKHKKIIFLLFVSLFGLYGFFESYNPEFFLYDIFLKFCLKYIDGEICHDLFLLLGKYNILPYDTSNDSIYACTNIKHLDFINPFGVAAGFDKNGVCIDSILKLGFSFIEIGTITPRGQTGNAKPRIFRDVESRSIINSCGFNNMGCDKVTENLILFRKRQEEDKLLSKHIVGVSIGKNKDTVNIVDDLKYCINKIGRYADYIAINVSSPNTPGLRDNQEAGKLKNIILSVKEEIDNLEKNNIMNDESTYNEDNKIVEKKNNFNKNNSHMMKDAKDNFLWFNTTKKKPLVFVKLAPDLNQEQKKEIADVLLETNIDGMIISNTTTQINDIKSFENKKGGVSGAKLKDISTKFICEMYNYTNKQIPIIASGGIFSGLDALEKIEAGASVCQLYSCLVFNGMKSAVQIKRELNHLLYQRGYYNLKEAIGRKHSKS
Assay [5] in a line: inhibition of PAO1 biofilm formation – strain PAO1, LB-PBS medium, absorbance 600 nm, primary screen (AID 1176). Also: test concentration not given here. The conditions noted are these: P. aeruginosa PAO1 growth/biofilm, A600, 12 h; higher = more signal.
Assay [6] is described as follows: growth modulation of vineyard yeast isolate – strain RM11-1a, OD600, basal, 24 h, primary screen (AID 1177).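 Also: cultures grown under basal conditions with no added stressor; test concentration not given here.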 To be noted: S. cerevisiae RM11-1a growth, OD600, 24 h; higher = more signal, called active from +8 up or from −8 down.
A short description of assay [7]: growth of efflux-deficient E. coli DRC39 – strain DRC39, OD650, 24 h, E. coli filamentation inducers, primary screen (AID 1178).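 Also: growth measured as culture turbidity by optical density at 650 nm; test concentration not given here.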 To be noted: E. coli DRC39 acrAB, higher = more signal, called active from +8 up or from −8 down.
The nature of assay [8]: growth of efflux-deficient E. coli DRC39 – strain DRC39, OD650, 48 h, E. coli filamentation inducers, primary screen (AID 1179).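 Also: screen aims at cell division blockers that make cells filament.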 The conditions noted are these: E. coli DRC39 delta-acrAB growth, higher = more signal, called active from +8 up or from −8 down.
The nature of assay [9]: viability profiling in RPMI8226 myeloma cells – cell-based, resazurin fluorescence, basal, 24 h, PK04 Diversity Set, profiling panel (AID 1180).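 Also: RPMI8826 multiple myeloma cell line at 5000 cells per well; test concentration not given here.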 To be noted: higher = more signal.
Assay [10] concerns the target E3 ubiquitin-protein ligase XIAP (Homo sapiens) (UniProt P98170). As to the kind of experiment: small molecules binding XIAP protein – biophysical, small-molecule microarray, fluorescence 635 nm, primary screen (AID 1181).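 Also: score merges 667 nm emission and signal to noise over triplicate slides.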 The conditions noted are these: higher = more signal.

Among the data in PubChem BioAssay are z-score and composite z-score values, retold here.

Activity calls are given as the source filed them. Unless noted, no rule for the calls is given here.

E3 ubiquitin-protein ligase XIAP (Homo sapiens), sequence (P98170 whole entry, looked up): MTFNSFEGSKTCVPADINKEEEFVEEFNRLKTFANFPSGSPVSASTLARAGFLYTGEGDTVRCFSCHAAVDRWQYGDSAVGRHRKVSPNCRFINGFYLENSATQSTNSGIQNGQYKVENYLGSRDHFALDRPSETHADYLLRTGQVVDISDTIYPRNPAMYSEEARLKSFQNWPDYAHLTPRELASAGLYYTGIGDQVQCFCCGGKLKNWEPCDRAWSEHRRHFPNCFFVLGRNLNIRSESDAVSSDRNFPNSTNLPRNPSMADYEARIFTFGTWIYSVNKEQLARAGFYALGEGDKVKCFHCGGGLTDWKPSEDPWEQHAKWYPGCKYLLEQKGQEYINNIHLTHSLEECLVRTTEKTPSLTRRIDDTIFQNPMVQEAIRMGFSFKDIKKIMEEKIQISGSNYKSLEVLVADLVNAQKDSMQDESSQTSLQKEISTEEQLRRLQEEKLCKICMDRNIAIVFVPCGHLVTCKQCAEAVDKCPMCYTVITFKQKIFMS

Regarding `O=C1[C@H]2[C@H]3[C@H](O)[C@H](O)CC(=NOC[C@@H](O)COCc4ccco4)[C@H]3CC[C@H]2C(=O)N1c1ccc(F)cc1F`, the z-score in assay [1] is 0.474; in [2], -1.89 (inactive); in assay [3], 0.988 (inactive); in [5], 1.18 (inactive); in [6] it was -3.71 (inactive); in [7], -0.311 (inactive). Besides, the z-score in [8] is -1.22 (inactive); in assay [9] it was -0.374. Besides, the composite z-score is -2.54 (inactive) in assay [4] and -0.446 in assay [10].
Consider `COC(=O)[C@@H]1CC[C@H](C)[C@@H](c2ccc(C)cc2)N1C(=O)c1ccc(C=NO[C@@H]2O[C@H](COC(C)=O)[C@@H](OC(C)=O)[C@H](OC(C)=O)[C@H]2OC(C)=O)cc1`, for which the z-score is -0.124 in assay [1]; 0.786 (inactive) in assay [2]; 0.952 (inactive) in assay [3]; -0.172 (inactive) in assay [5]; 0.178 (inactive) in assay [6]; -1.44 (inactive) in assay [7]. Besides, the z-score in assay [8] was -1.65 (inactive); in assay [9] it was 0.369. Besides, the composite z-score in assay [4] is -2.7 (inactive); in [10], 0.0131.
Consider `CCOC(=O)[C@H](Cc1ccccc1)NC(=O)CCC1CC(OC(=O)NCc2cccc3ccccc23)CC2(CCCC(COC(=O)NCCC(C)C)O2)O1` (stereo not given in full), for which the z-score in [1] is 1.15; in [2], -1.07 (inactive); in assay [3], 1.3 (inactive); in assay [5] it was 0.238 (inactive); in assay [6] it was -0.886 (inactive); in assay [7] it was -0.427 (inactive). For the same compound, the values for the z-score in [8] and in assay [9] were 0.319 (inactive) and 1.82, respectively. Moreover, the composite z-score in [4] is -0.619 (inactive); in assay [10], 0.0867.
As to `CCOC(=O)[C@H](Cc1ccccc1)NC(=O)CCC1CC(OC(=O)NCc2ccc3c(c2)OCO3)CC2(CCCC(COC(=O)NCCC(C)C)O2)O1` (stereo not given in full), the z-score in assay [1] was -0.341; in assay [2], -0.426 (inactive); in assay [3] it was 0.812 (inactive); in [5], -1.17 (inactive); in [6] it was 0.895 (inactive); in assay [7] it was 0.308 (inactive). Also, the z-score in assay [8] is 0.249 (inactive); in [9], 0.75. Further, the values for the composite z-score in [4] and in assay [10] were 0.55 (inactive) and -0.0559, respectively.
In the case of `C#CCCCON=C1C[C@@H](O)[C@@H](O)[C@@H]2[C@@H]3C(=O)N(c4ccc(F)cc4F)C(=O)[C@@H]3CC[C@@H]12`, the z-score is 1.49 in [1]; -0.652 (inactive) in assay [2]; 0.225 (inactive) in assay [3]; -1.25 (inactive) in assay [5]; -1.07 (inactive) in assay [6]; -0.0313 (inactive) in assay [7]. Moreover, the z-score is -0.152 (inactive) in assay [8] and 0.33 in assay [9]. Moreover, the composite z-score in assay [4] is -0.278 (inactive); in [10] it was -0.0786.
With `CCN1C(=O)[C@H]2[C@H]3[C@H](O)[C@H](O)CC(=NOC[C@H]4O[C@H](c5ccccc5)C=C[C@@H]4Oc4ccc(OC)cc4)[C@@H]3CC[C@H]2C1=O`, the z-score was -0.985 in assay [1]; -0.933 (inactive) in [2]; -0.641 (inactive) in [3]; 0.241 (inactive) in assay [5]; 0.635 (inactive) in assay [6]; 0.602 (inactive) in assay [7]. Further, the z-score in [8] was 0.923 (inactive); in assay [9], -1.04. Further, the composite z-score was -0.953 (inactive) in assay [4] and 0.0617 in [10].
On to `CCN1C(=O)[C@@H]2[C@H]3C(=CC[C@@H]2C1=O)C1(OCCCO1)[C@H]1O[C@H]1[C@H]3O`, for which the z-score is -2.61 in assay [1]; -9.39 (active) in assay [2]; -8.78 (active) in [3]; 2.64 (inactive) in assay [5]; 1.15 (inactive) in assay [6]; -0.124 (inactive) in [7]. Besides, the z-score in assay [8] was -0.985 (inactive); in [9], -5.89. Further, the composite z-score in [4] is -18.3 (active); in assay [10], -0.141.
Take `CC(C)(C)N1C(=O)[C@H]2[C@H]3[C@H](O)C=CC(=O)[C@@H]3CC[C@H]2C1=O`: the z-score in [1] was 0.136; in assay [2], 1.48 (inactive); in [3] it was 0.469 (inactive); in [5], -0.118 (inactive); in assay [6], 0.846 (inactive); in assay [7], -0.278 (inactive). For the same compound, the z-score was -0.231 (inactive) in assay [8] and 0.467 in [9]. Also, the composite z-score in assay [4] is 0.237 (inactive); in assay [10], -0.102.
On to `CC(CCN1CCCCc2nc(C)c(C)cc21)=NO[C@@H](C)c1cn([C@H](CO)Cc2ccccc2)nn1`, for which the z-score in assay [1] was -0.841; in assay [2] it was 0.102 (inactive); in [3], -1.85 (inactive); in [5], -0.631 (inactive); in assay [6] it was 0.736 (inactive); in [7], 0.882 (inactive). The z-score in [8] is 1.46 (inactive); in assay [9], -0.483. For the same compound, the composite z-score in [4] was -1.55 (inactive); in assay [10], -0.127.
`COC(=O)[C@H](C)NC(=O)CCC1CC(OC(=O)NCCc2ccc(F)cc2)CC2(CCCC(COC(=O)NCCC(C)C)O2)O1` (stereo not given in full): the z-score is -0.666 in [1]; -1.27 (inactive) in assay [2]; 0.711 (inactive) in assay [3]; 0.675 (inactive) in [5]; -1.15 (inactive) in assay [6]; 0.29 (inactive) in assay [7]. For the same compound, the values for the z-score in [8] and in [9] were -0.947 (inactive) and 0.967, respectively. Besides, the results for the composite z-score in [4] and in [10] were -2.05 (inactive) and -0.102, respectively.
Turning to `CCc1cc2c(nc1CC)CCN(CCC(C)=NO[C@@H](C)c1cn([C@H](CO)Cc3ccccc3)nn1)C2`, the z-score was -0.301 in assay [1]; -0.841 (inactive) in [2]; -1.79 (inactive) in assay [3]; -0.218 (inactive) in assay [5]; 0.804 (inactive) in [6]; 0.294 (inactive) in assay [7]. The z-score in assay [8] is 0.67 (inactive); in assay [9], 0.659. Further, the composite z-score was -1.3 (inactive) in assay [4] and -0.0602 in assay [10].
In the case of `Cc1ccc(S(=O)(=O)OC[C@H]2CN3[C@H](c4ccc(Br)cc4)[C@@H](C)CC[C@H]3C(=O)O2)cc1`, the z-score in assay [1] was 0.794; in assay [2], -9.35 (active); in [3], 0.648 (inactive); in [5] it was 1.29 (inactive); in [6] it was -1.42 (inactive); in assay [7], 1.31 (inactive). For the same compound, the z-score in assay [8] was 0.618 (inactive); in assay [9], 0.521. For the same compound, the composite z-score is -0.303 (inactive) in assay [4] and 0.201 in assay [10].
On to `O=C1[C@H]2[C@H]3[C@H](O)[C@H](O)CC(=NOCc4ccccc4)[C@@H]3CC[C@H]2C(=O)N1C[C@@H]1CCCO1`, for which the z-score in [1] is 0.0577; in assay [2] it was -0.321 (inactive); in [3], 0.161 (inactive); in [5], 0.611 (inactive); in assay [6], -0.447 (inactive); in assay [7], -0.242 (inactive). Also, the z-score in assay [8] is 0.403 (inactive); in assay [9], 0.278. The composite z-score in assay [4] was -0.0256 (inactive); in assay [10] it was -0.211.
